Test systems include HCT-15 colon; HT29 colon; SNB-75 CNS; SNB-19 CNS; U251 CNS; PC-3 prostate; SK-MEL-5 melanoma; UACC-62 melanoma; LOX IMVI melanoma; SK-MEL-28 melanoma; EKVX NSCLC; SN12C renal; UO-31 renal; TK-10 renal; ACHN renal; CAKI-1 renal; A498 renal; CCRF-CEM leukemia; MOLT-4 leukemia.
Assay in all cases: NCI-60 one-dose screen, 48 h (100 = growth as untreated, 0 = no growth, -100 = all killed)
What all share (details): 10 µM unless noted

Each structure is given as a SMILES string. About 83,000 compounds went through this panel and 20% of them were active in at least one assay; those are over-represented in the sample as a whole.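 48-hour exposure, single concentration, 96-well plates; percent growth endpoint where 0 means no net growth. Active: below 10.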 Unmarked numbers belong to inactive results. Activity calls are given as the source filed them.

On to `Cc1ncc(-c2ccnc(Nc3ccc(S(C)(=O)=O)cc3)n2)n1C(C)C`, for which the growth in the experiment with HCT-15 colon is 1.34% (active); with HT29 colon, -16.6% (active); in the experiment on SNB-75 CNS, -37.9% (active); in the experiment on SNB-19 CNS it was 7.36% (active); with U251 CNS, 3.47% (active); with PC-3 prostate, -11.1% (active). Moreover, the growth was -55.5% (active) with SK-MEL-5 melanoma; -71.5% (active) with UACC-62 melanoma; 3.16% (active) with LOX IMVI melanoma; -41.8% (active) with SK-MEL-28 melanoma; -10.5% (active) with EKVX NSCLC; 0.723% (active) in the experiment on SN12C renal. Also, the growth in the experiment on UO-31 renal was -9.24% (active); with TK-10 renal it was -3.89% (active); in the experiment on ACHN renal, 0.0849% (active); in the experiment on CAKI-1 renal, 9.99% (active); with A498 renal, -42.6% (active); in the experiment with CCRF-CEM leukemia, 4.05% (active). In the experiment with MOLT-4 leukemia, the growth is -32.6% (active).

In the case of `O=C1OCC2=C1C(c1cccc(F)c1)c1cc3c(cc1N2CCO)OCCO3` (configuration not stated), the growth was 9.75% (active) with HCT-15 colon; 4.94% (active) in the experiment with HT29 colon; 27.3% in the experiment with SNB-75 CNS; 18.6% in the experiment on SNB-19 CNS; 17.8% in the experiment with U251 CNS; 24.8% in the experiment on PC-3 prostate. Also, the growth with SK-MEL-5 melanoma is 8.33% (active); with UACC-62 melanoma, 33%; in the experiment on LOX IMVI melanoma, 31.4%; with SK-MEL-28 melanoma, 44.8%; with EKVX NSCLC it was 37.5%; with SN12C renal, 31%. The growth with UO-31 renal was 42.1%; in the experiment on TK-10 renal it was 57.7%; with ACHN renal it was 23.9%; with CAKI-1 renal, 31.8%; in the experiment with A498 renal, 13.4%; with CCRF-CEM leukemia it was 7.52% (active). For the same compound, the growth in the experiment with MOLT-4 leukemia was 7.49% (active).

`Cn1ccnc1C(=O)/C=C/c1ccc(CC(=O)Nc2ccc(C(F)(F)F)cc2)cc1`: the growth is -18.7% (active) in the experiment on HCT-15 colon; -2.78% (active) with HT29 colon; 0.358% (active) with SNB-75 CNS; 4.97% (active) with SNB-19 CNS; -20% (active) in the experiment on U251 CNS; 13.8% in the experiment on PC-3 prostate. The growth in the experiment on SK-MEL-5 melanoma is 56.9%; in the experiment with UACC-62 melanoma, 27.9%; with LOX IMVI melanoma, -49.4% (active); in the experiment on SK-MEL-28 melanoma it was 77.8%; with EKVX NSCLC, 14.9%; in the experiment on SN12C renal, 10% (active). In addition, the growth in the experiment with UO-31 renal was 22.1%; in the experiment with TK-10 renal, 32.6%; in the experiment with ACHN renal, 27.9%; in the experiment with CAKI-1 renal, 33.5%; in the experiment with A498 renal it was 64.5%; with CCRF-CEM leukemia, 8.58% (active). Moreover, in the experiment with MOLT-4 leukemia, the growth was -7.88% (active).

`O=C(Nc1cn[nH]c1-c1nc2ccc(CN3CCOCC3)cc2[nH]1)NC1CC1`: the growth in the experiment with HCT-15 colon is 50.2%; with HT29 colon, 16.3%; with SNB-75 CNS it was -42.1% (active); in the experiment on SNB-19 CNS, 19.5%; with U251 CNS, 18.6%; with PC-3 prostate, 38.5%. The growth is 36.1% in the experiment on SK-MEL-5 melanoma; 25.1% with UACC-62 melanoma; 1.79% (active) in the experiment with LOX IMVI melanoma; 39.5% in the experiment on SK-MEL-28 melanoma; 68.5% in the experiment on EKVX NSCLC; 17% with SN12C renal. The growth with UO-31 renal is -22.1% (active); with TK-10 renal it was 44%; in the experiment with ACHN renal, 36.1%; with CAKI-1 renal, 23.2%; with A498 renal it was -15.5% (active); in the experiment with CCRF-CEM leukemia it was 13.9%. The growth with MOLT-4 leukemia was -5.45% (active).

Take `CO[C@@H](C)Cn1c(=O)n(C)c2cnc3ccc(-c4cncc(C(C)(C)O)c4)cc3c21`: the growth with HCT-15 colon was 7.42% (active); in the experiment on HT29 colon, 2.26% (active); in the experiment on SNB-75 CNS it was -41.8% (active); in the experiment with SNB-19 CNS it was 8.17% (active); in the experiment with U251 CNS, 2.44% (active); with PC-3 prostate, 7.66% (active). Moreover, the growth in the experiment on SK-MEL-5 melanoma was -96.5% (active); with UACC-62 melanoma, -37.6% (active); in the experiment on LOX IMVI melanoma, -33.8% (active); with SK-MEL-28 melanoma, -8.17% (active); with EKVX NSCLC, 4.47% (active); with SN12C renal, 14.5%. Also, the growth was -18.6% (active) in the experiment on UO-31 renal; -49.6% (active) in the experiment on TK-10 renal; 3.66% (active) in the experiment on ACHN renal; -15.5% (active) with CAKI-1 renal; -55.5% (active) with A498 renal; 10.4% in the experiment on CCRF-CEM leukemia. In addition, the growth in the experiment on MOLT-4 leukemia was -8.71% (active).

As to `Cc1c(NC(=O)OC[C@@H]2COCCN2)cn2ncnc(Nc3ccc4c(cnn4Cc4cccc(F)c4)c3)c12`, the growth in the experiment on HCT-15 colon was 4.13% (active); in the experiment with HT29 colon, -6.28% (active); in the experiment on SNB-75 CNS it was -70.7% (active); in the experiment with SNB-19 CNS, 6.8% (active); with U251 CNS, -6.22% (active); with PC-3 prostate, 9.24% (active). Further, the growth with SK-MEL-5 melanoma is -46.4% (active); in the experiment on UACC-62 melanoma, -14.7% (active); in the experiment with LOX IMVI melanoma, -11% (active); in the experiment on SK-MEL-28 melanoma it was -10.1% (active); with EKVX NSCLC it was 4.4% (active); with SN12C renal, 0.74% (active). Further, the growth was -40.5% (active) in the experiment on UO-31 renal; -7.43% (active) in the experiment on TK-10 renal; -0.373% (active) in the experiment with ACHN renal; -2.81% (active) in the experiment with CAKI-1 renal; -68.8% (active) in the experiment with A498 renal; 6.97% (active) in the experiment with CCRF-CEM leukemia. For the same compound, the growth in the experiment with MOLT-4 leukemia is 1.8% (active).

With `CO[C@H](C(=O)N[C@@H](CCCCNC(=O)OCc1ccccc1)C(=O)OC(C)(C)C)[C@@H]1Cc2cc3cc(OC4CC(OC5CC(O)C(O)C(C)O5)C(O)C(C)O4)c(C)c(O)c3c(O)c2C(=O)[C@H]1OC1CC(OC2CC(OC3CC(C)(O)C(O)C(C)O3)C(O)C(C)O2)C(O)C(C)O1` (some centres not stated), the growth in the experiment on HCT-15 colon is 26.6%; in the experiment with HT29 colon, 2.05% (active); in the experiment with SNB-75 CNS it was -94.3% (active); in the experiment on SNB-19 CNS it was -51.6% (active); in the experiment with U251 CNS it was -82.3% (active); with PC-3 prostate, 3.14% (active). The growth in the experiment on SK-MEL-5 melanoma is -97.7% (active); in the experiment with UACC-62 melanoma, -62.7% (active); in the experiment with LOX IMVI melanoma it was -62.8% (active); in the experiment on SK-MEL-28 melanoma it was -55.7% (active); with EKVX NSCLC, -25.1% (active); with SN12C renal it was -7.42% (active). Also, the growth in the experiment with UO-31 renal is 10.5%; with TK-10 renal, -9.57% (active); with ACHN renal, -2.61% (active); in the experiment with CAKI-1 renal, 22.6%; with A498 renal it was -89.9% (active); with CCRF-CEM leukemia it was 3.09% (active). The growth in the experiment with MOLT-4 leukemia was -12.6% (active).

Take `Ic1ccccc1-c1ccccc1`: the growth in the experiment on HCT-15 colon was 112%; in the experiment with HT29 colon it was 114%; in the experiment with SNB-75 CNS it was 95.3%; with SNB-19 CNS, 101%; in the experiment on U251 CNS it was 105%; with PC-3 prostate, 99.9%. Also, the growth was 111% in the experiment on SK-MEL-5 melanoma; 100% with UACC-62 melanoma; 103% in the experiment with LOX IMVI melanoma; 113% in the experiment on SK-MEL-28 melanoma; 120% in the experiment on EKVX NSCLC; 101% in the experiment with SN12C renal. For the same compound, the growth was 85.5% with UO-31 renal; 106% in the experiment on TK-10 renal; 109% in the experiment with ACHN renal; 111% with CAKI-1 renal; 89.8% in the experiment with A498 renal; 90.1% in the experiment on CCRF-CEM leukemia. For the same compound, the growth in the experiment with MOLT-4 leukemia was 101%.

The values above are taken from PubChem BioAssay (NCI).
